Screen size: about 44,000 sequences; about 2,900 (6.6%) were called active. No stated cut-off is given here; in the data, active = GI50 up to about 1.1 µM and inactive = higher. The list is a sample of the results. Measured potencies and affinities stand elsewhere.

The assay deals with NCI/ADR-RES.
In general, GI50 refers to the concentration at which growth is held to half of that of the control. The low end stands for greater sensitivity of the cells, the high end for lower sensitivity of the cells. As to CISPLATIN, CHEMBL11359, halving of growth (GI50) required 4.93 µM. In the case of “[Bis(aminomethyl)tetramethylenesilane]dichloropaltinum(II), CHEMBL2146205” it was 5.22 µM; in that of “[Bis(aminomethyl)tetramethylenesilane]tetrachloropaltinum(IV), CHEMBL2146189”, 5.69 µM; in that of “[Bis(aminomethyl)pentamethylenesilane]tetrachloropaltinum(IV), CHEMBL2146204”, 1.91 µM. In the case of “[Bis(aminomethyl)pentamethylenesilane]dichloropaltinum(II), CHEMBL2146202”, it took 14.3 µM to inhibit growth by half (GI50). “[Bis(aminomethyl)dimethylsilane]tetrachloroplatinum(IV), CHEMBL2146190” showed a GI50 of 15 µM.

The values are drawn from ChEMBL document CHEMBL1201862, “PubChem BioAssay data set” (2004).
